Assay outcomes: PubChem BioAssay, several laboratories
Rpn11 block = inhibitors of human proteasome Rpn11; O00487; hit rate 0.59% among 360,000; human 26S proteasome, Ub4-pepOG fluorescence polarization; 20S core pre-blocked with epoxomicin; inhibition, % at 20 µM;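 active means inhibition at 20 µM, scaled to each plate's controls, above about 33%, limit read from the data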
TPT1 inhibitor = C. albicans TPT1 enzyme inhibition; inhibition, % at 5 µM; hit rate 0.81% among 300,000; recombinant caTPT1, FP RNA substrate dephosphorylation; AID 1962;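 active means inhibition above the mean of all tested compounds plus 3 SD, set per screening campaign, cut at about 24% in these data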;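 further: plate controls were DMSO alone for no effect and ferristatin control at 100 nM for full effect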
ZTA counter = ZTA (EBV) inhibition in EBNA-1 counter-screen; ZTA-DNA binding, fluorescence polarization; inhibition, % at 11 µM; P03206; hit rate 0.15% among 320,000; AID 2234; in the data active means inhibition above about 33%
Target sequence (P03206 whole entry, looked up): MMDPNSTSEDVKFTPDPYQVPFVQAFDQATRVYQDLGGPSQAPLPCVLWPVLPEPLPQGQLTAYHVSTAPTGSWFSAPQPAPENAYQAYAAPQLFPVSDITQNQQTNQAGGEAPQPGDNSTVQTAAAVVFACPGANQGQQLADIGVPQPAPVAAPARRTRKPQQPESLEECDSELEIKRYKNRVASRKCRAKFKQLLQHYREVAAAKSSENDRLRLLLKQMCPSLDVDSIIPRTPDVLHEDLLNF
dFosB act = activators of mouse delta FosB homodimer | P13346 | purified delta FosB, TAMRA-CDK5 oligo fluorescence polarization; percent of positive-control signal above neutral wells | activation, % at 25 µM | hit rate 0.99% among 340,000 | AID 493131;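 active means mean activation above about 17%, with every replicate also reaching it, limit read from the data, passing the limit was not always enough; inconclusive means only one of the two conditions met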
Target sequence (P13346 whole entry, looked up): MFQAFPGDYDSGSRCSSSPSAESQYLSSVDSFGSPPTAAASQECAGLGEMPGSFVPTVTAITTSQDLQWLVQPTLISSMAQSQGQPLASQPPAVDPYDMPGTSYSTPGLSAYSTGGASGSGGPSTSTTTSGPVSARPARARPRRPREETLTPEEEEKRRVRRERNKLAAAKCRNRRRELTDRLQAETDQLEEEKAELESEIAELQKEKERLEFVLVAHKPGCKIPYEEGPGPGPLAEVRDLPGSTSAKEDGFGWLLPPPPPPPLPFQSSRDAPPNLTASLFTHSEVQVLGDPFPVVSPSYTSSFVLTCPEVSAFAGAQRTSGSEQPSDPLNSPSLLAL
EBNA-1 inhibitor = blocks EBNA-1 binding to DNA | EBNA-1 DNA binding, fluorescence polarization | inhibition, % at 14.8 µM | hit rate 0.34% among 300,000; in the data active means inhibition above about 28%
GRIN3A LBD mod = modulators (binders) of human NR3A ligand-binding domain; NR3A LBD differential scanning fluorimetry, Tm shift; 0% = protein alone, 100% = glycine-bound protein; Tm shift relative to glycine control, % at 25 µM; hit rate 2.5% among 340,000;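 active means melting temperature shift of at least 10% of the positive control shift, at one fixed dose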
* marks the source's active call; other numbers are inactive results; ? = inconclusive; . = not tested or not shown. This is a sample that favours compounds with a hit; in the whole collection about 4.5% have one here.

SMILES	Rpn11 block	TPT1 inhibitor	ZTA counter	dFosB act	EBNA-1 inhibitor	GRIN3A LBD mod
COc1cc(OC)c(N(C)S(=O)(=O)c2cccc(C(=O)OCC(=O)c3c[nH]c4ccccc34)c2)cc1Cl	12	-1	10	5	-3	26*
CC(Oc1ccc(Br)cc1)C(=O)Nc1cc(Cl)ccc1N1CCN(C)CC1 (stereo not given)	5	1	-17	-3	0	1
CS(=O)(=O)N(CC(=O)N1CCOCC1)c1ccccc1	-2	-2	-5	2	1	2
Cc1nn(C(C)C(=O)N2CCc3ccccc32)c(C)c1[N+](=O)[O-] (stereo not given)	-6	-1	6	5	-4	0
NC1=NC2(CCCCC2)N(c2ccc(F)cc2)C(N)=N1	-2	1	3	3	7	20*
Cc1nc(C)n(CC(C)C(=O)N2CCN(S(=O)(=O)c3ccc(Cl)cc3)CC2)n1 (stereo not given)	-4	-2	-11	-5	4	0
COc1ccc(S(=O)(=O)NCCS(=O)(=O)N2CCN(c3ccccc3)CC2)cc1	-3	-1	-8	-4	-2	19*
O=C(Nc1cc(S(=O)(=O)Nc2ccc(Cl)cc2)ccc1O)c1ccc(S(=O)(=O)N2CCCCCC2)cc1	-7	0	4	15	12	30*
CCCCCCCCCCOC(=O)Cn1c(COc2ccccc2)[n+](C)c2ccccc21	-4	-5	8	35*	4	-1
CN(Cc1ccc(C(C)(C)C)cc1)C(=O)c1ccc2c(=O)n3c(nc2c1)CCC3	2	1	6	-15	8	0
COc1cccc(-c2cc(C(=O)N/N=C/c3ccco3)c3ccccc3n2)c1	2	1	9	-10	-2	-4
Cc1cccc(C)c1NC(=O)CCn1cnc2ccccc2c1=O	0	-1	-3	-1	13	-2
Cc1noc(C)c1COC(=O)c1cnc(Cl)c(Cl)c1	-3	4	5	-1	-3	0
Cc1c(NC(=O)C(C)OC(=O)CCC2CCCC2)c(=O)n(-c2ccccc2)n1C (stereo not given)	0	1	-2	-2	0	1
Oc1cccc(C2c3[nH]c4ccccc4c3CCN2Cc2ccc3c(c2)CCO3)c1 (stereo not given)	-2	0	4	9	-5	11*
CCCCNC(=O)C1CCC(CNc2nc(=S)[nH]c3ccccc23)CC1 (stereo not given)	-4	2	6	-3	3	0
CC1=NN(C(N)=S)C(=O)C1N=Nc1ccccc1C(=O)O (stereo not given)	5	-7	17	0	6	-2
Cc1ccc(S(=O)(=O)N(C)CC(=O)NC2CC(C)(C)NC(C)(C)C2)cc1	-6	-3	-3	-5	1	-1
COc1ccc(N/C=C\C(=O)c2ccc3ccccc3c2)cc1	8	1	-7	-5	0	-2
CCNC(=O)/C(C#N)=C/c1c(N(Cc2ccccc2)Cc2ccccc2)nc2ccccn2c1=O	3	1	-19	0	6	22*
NC(=O)c1ccc(NCCc2ccccc2)c([N+](=O)[O-])c1	-4	0	8	-6	-15	0
Cc1cc(NCCN2CCOCC2)n2nc(C)c(-c3ccccc3)c2n1	6	-5	16	-14	10	-3
Cc1cccc(NC(=O)CN(C)S(=O)(=O)c2ccc3c(c2)n(C)c(=O)c(=O)n3C)c1C	0	-1	6	1	-9	13*
O=C(Nc1cccc([N+](=O)[O-])c1)c1ccc(-c2ccccc2)cc1	2	0	4	6	0	25*
Cc1ccc(C(=O)C[n+]2ccc(-c3nnc4n3CCC4)cc2)cc1	-1	2	-4	2	9	-1
SMILES	Rpn11 block	TPT1 inhibitor	ZTA counter	dFosB act	EBNA-1 inhibitor	GRIN3A LBD mod
COc1ccc(C)cc1S(=O)(=O)N1CCN(C/C=C/c2ccccc2)CC1	-5	.	6	-11	.	1
CSc1ccc(CN(C)C(=O)C(Cc2ccccc2)NC(=O)c2ccccc2)cc1 (stereo not given)	4	-4	-12	-16	-6	14*
Cc1cc2[nH]c(=O)c(=O)[nH]c2cc1S(=O)(=O)NCc1ccc(Cl)cc1	-2	-1	6	-7	2	-3
O=C(Nc1ccc(OCC(F)(F)C(F)F)c(C(F)(F)F)c1)c1ccccc1O	-2	-1	0	5	-6	33*
Cc1cccc2cc(CN(Cc3ccc(F)cc3)C(=O)N(C)C)c3nnnn3c12	-5	2	-6	-9	-29	12*
CS(=O)(=O)Nc1ccc(C(=O)Nc2cccc([N+](=O)[O-])c2)cc1	0	-2	-4	7	-4	21*
O=C(O)c1cccc2c1C(=O)c1ccc(-c3ccc(F)cc3OCc3ccccc3)cc1S2(=O)=O	5	.	5	-3	.	13*
COC(=O)c1cn(CC(=O)Nc2ccc(OC)cc2)c2ccccc12	0	0	-7	4	-1	5
O=S(=O)(c1ccc2nc(-c3ccccc3)[nH]c2c1)N1CCN(c2cccc(Cl)c2)CC1	10	-2	-2	14	22	17*
O=C(CN1c2ccccc2Sc2ccccc21)NNC(=S)Nc1ccc(Cl)cc1	17	-4	-3	1	13	33*
Cc1ccc(-n2cc3c(-c4cccc(Br)c4)nnc(C)c3n2)cc1	.	4	-12	-22	2	-6
O=C(C1=C[C@@H](c2ccccc2)C[C@@H](OCc2ccc(CO)cc2)O1)N1CCCCCCC1	3	1	3	-5	0	-1
O=C(COC(=O)c1cc(=O)[nH]c2ccccc12)NCc1ccc(F)cc1	-2	.	0	-10	.	0
COCCCNC(=O)Cc1c(C)c2cc3c(cc2oc1=O)OC(C)(C)CC3	11	1	6	-10	9	1
Cc1cc(C)c(OC2(c3ccccc3)OC(=O)c3ccccc32)c(C)c1 (stereo not given)	2	-1	5	3	-3	16*
O=C(CSc1ncnc2nc[nH]c12)N1CCOCC1	3	-2	-10	-4	-6	11*
O=C(O)c1ccc(NS(=O)(=O)c2ccc(C(=O)Nc3ccccc3)cc2)cc1	3	-3	-12	5	4	17*
Nc1nc(N)c2sc3nc(C(F)(F)F)cc(C(F)(F)F)c3c2n1	4	5	2	3	-5	32*
Cc1ccc(NC(=O)CN(C)C(=O)c2cccnc2Nc2cccc(C(F)(F)F)c2)cc1	0	2	2	-8	-6	16*
COc1ccc(C(CC(=O)O)N2C(=O)CCC2=O)cc1 (stereo not given)	0	-2	21	3	6	-2
COc1cccc(=O)c2c(C)n(CC(=O)c3ccccc3)c(C)c12	16	30*	5	.	3	-2
CCn1c2ccccc2c2cc(NC(=O)c3cccc([N+](=O)[O-])c3)ccc21	18	7	-5	-10	-5	17*
COc1cc(OC)cc(C(=O)Nc2ccc(-c3nc4ccccc4o3)cc2)c1	1	6	10	1	-3	20*
